SMILES strings stand for the structures. Calls of active or inactive are those of the source. The limit is not given here; nearly all actives have IC50 up to about 8.1 µM.

A short description of the assay: small molecules binding CAG repeat RNA – biochemical, fluorescence, dose response (AID 686959). Conditions: r(CAG) RNA repeat binding.
`O=C(N/N=C/c1c(O)n(CCC2=CCCCC2)c(=S)[nH]c1=O)c1ccccc1`: the 50% inhibitory concentration (IC50) is 2040 nM (active).

As for `CC/C(=N\NC(=O)c1ccccc1O)c1c(O)n(C2CCCCC2)c(=O)[nH]c1=O`, the concentration for half-maximal inhibition (IC50) is 452 nM (active).

`C/C(=N\NC(=O)c1ccccc1O)c1c(O)n(C2CCCCC2)c(=O)[nH]c1=O`: the IC50 is 450 nM (active).

The values above are taken from PubChem BioAssay AID686959 (The Scripps Research Institute Molecular Screening Center, 2013).
